# Screening data (PubChem BioAssay)
# PglD inh: blocks C. jejuni PglD acetyltransferase activity; purified PglD enzyme, DTNB colorimetric CoA detection; inhibition, % at 12.5 µM; 360,000 tested, 0.098% active; AID 602405; in the data active = inhibition above about 16%, passing the limit was not always enough
# Statin myotox sup: protects C2C12 myotubes from simvastatin toxicity | rescue of ATP level, % at 7.49 µM | 330,000 tested, 0.78% active | ATP luminescence, 48 h; scaled: DMSO 0, geranylgeraniol control 100;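 active = mean ATP rescue above about 67%, or every replicate alone reaching that limit, limit read from the data, passing the limit was not always enough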;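 note: myotubes were challenged with 10 µM simvastatin during compound exposure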
# ARNT-TACC3 inh: ARNT/TACC3 interaction disruption; AlphaScreen His-ARNT PAS-B/GST-TACC3 binding, luminescence; TACC3 fragment carries E629A point mutation; inhibition, % at 9.99 µM; 390,000 tested, 0.66% active; AID 623870; Q9Y6A5;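 active = mean inhibition of replicates at least 50% and at least half of replicates each reaching 50%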;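 note: 0% = complete ARNT plus TACC3 wells and 100% = ARNT alone without TACC3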
# F508del corr: correctors of CFTR F508del function in bronchial epithelial cells; CFBE cells, YFP halide quenching; stimulated with forskolin plus potentiator P3; % fluorescence drop versus neutral controls; activity (quench increase), % at 7.58 µM; 350,000 tested, 0.36% active; AID 720511;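 active = mean added fluorescence quench of at least 8% versus neutral control, with both replicates also reaching 8%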;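 note: cells transiently co-express mutant CFTR-F508del with the halide-sensitive YFP; corrector assay measuring rescue of mutant channel to the surface after 24 h compound exposure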
# PglD confirm: PglD (C. jejuni) inhibition confirmation; 320 tested, under 10 active; Purified C. jejuni PglD, DTNB absorbance 412 nm; shares compounds with PglD inh; inhibition, % at 20 µM;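 active = mean inhibition across replicates of at least 20% with every single replicate also at 20% or more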;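 note: initial rate of CoA release by acetyl transfer from AcCoA to the UDP-4-amino sugar; 0% = median of neutral control wells and 100% = median of positive control wells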
# ARNT Alpha ctr: counter-screen for ARNT/TACC3 inhibitors: AlphaScreen artifacts | 1,200 tested, 50% active | shares compounds with ARNT-TACC3 inh | His-ARNT PASB-GST AlphaScreen artifact counter-screen, luminescence | AC50, µM (top dose mostly 68 µM), for inactives: at the top dose activity change, negative = signal decrease;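 active = every separate test run was called active for a drop in luminescence, with AC50 within twice the top valid dose, actives reach about 71 µM in these data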
# * = called active by the depositor; . = no result shown; + = active, no number. Compounds with a hit are over-represented: about 1.4% of the library has one in this group of screens.
SMILES,PglD inh,Statin myotox sup,ARNT-TACC3 inh,F508del corr,others
COC(=O)c1nc(-c2ccc3c(n2)C(=O)C(N)=C(OC)C3=O)c(N)c(-c2ccc(OC)c(OC)c2O)c1C,-1,32,45*,-1,
O=C(Cc1ccccc1)N1CCCCN2[C@H](CO)[C@@H](c3ccc(-c4ccccc4)cc3)[C@@H]2C1,7,.,3,1,
O=C(Cc1ccccn1)N1CCCCN2[C@H](CO)[C@@H](c3ccc(-c4ccccc4)cc3)[C@@H]2C1,1,.,3,2,
COC(=O)[C@H]1[C@H](CO)[C@H]2Cn3c(ccc(-c4ccccc4F)c3=O)[C@@H]1N2C(=O)C1CC1,1,-3,-6,2,
COC(=O)[C@H]1[C@H](CO)[C@H]2Cn3c(cccc3=O)[C@@H]1N2Cc1nccs1,1,36,1,.,
COc1ccc(CC2C(=O)NC(=O)NC2=O)c(OC)c1,-2,.,-4,.,
CCCCn1c(NC(=O)c2ccco2)c(C(=O)OCC)c2nc3ccccc3nc21,0,-17,30*,.,ARNT Alpha ctr=-14%
Cc1cccc(S(=O)(=O)N2[C@@H]3c4ccc(-c5ccncc5)c(=O)n4C[C@H]2[C@H](CO)[C@H]3C(=O)O)c1,0,13,-11,-1,
C/C=C/c1ccc(C2[C@@H]3CN(Cc4cccc(F)c4)C[C@H]2N3)cc1 (stereo partly specified),.,.,.,3,
COc1ccc(-c2cc(=NCCC(=O)O)c3cc(C)ccc3o2)cc1,2,11,30*,1,ARNT Alpha ctr=-30%
CC(=O)OC1(c2ccc(C)cc2)CN2CCC1c1ccccc12 (stereo unspecified),.,11,1,.,
O=C(Cc1ccccn1)N1CCCCN2[C@H](CO)[C@@H](c3ccc(-c4ccccc4F)cc3)[C@@H]2C1,2,17,6,1,
CCCNS(=O)(=O)c1ccc(OCC(=O)N2CCN(Cc3ccc4c(c3)OCO4)CC2)c(C)c1,.,.,-15,-1,
COc1ccc(Cn2c(N)c(C(=O)NCc3ccco3)c3nc4ccccc4nc32)cc1,-10,74*,-7,.,
CCOC(=O)C1CCCN(c2ccc([N+](=O)[O-])c3nonc23)C1 (stereo unspecified),.,.,-4,14*,
CCCNS(=O)(=O)c1ccc(OCC(=O)N2CCN(Cc3ccc4c(c3)OCO4)CC2)cc1,29*,15,7,.,PglD confirm=8
CCOC(=O)c1cc2c(cn1)[C@@H](CCO)NC2,-5,9,55*,-2,ARNT Alpha ctr=-6%
O=C(Cc1cccnc1)N1CCCCN2[C@H](C1)[C@@H](c1ccc(C#CC3CC3)cc1)[C@@H]2CO,5,.,.,0,
COc1ccc(Cc2c(O)[nH]c(=O)[nH]c2=O)c(OC)c1,.,.,15*,-3,ARNT Alpha ctr=-4%
COc1nc(C)nc(NC(=O)NS(=O)(=O)c2ccccc2Cl)n1,-8,2,9,14*,
Cc1cc(C)cc(N2C(=O)/C(=C\c3ccc(N4CCN(C)CC4)o3)C(=O)NC2=S)c1,76*,.,.,-2,PglD confirm=-1
CC1CCCN(c2ccc(C(=O)N3CCC4(CC3)OCCO4)cc2[N+](=O)[O-])C1 (stereo unspecified),14,0,-7,-1,
CCC1(Oc2ccccc2)C(=O)NC(=O)NC1=O,0,108*,-4,5,
COC(=O)[C@H]1[C@H](CO)[C@H]2Cn3c(ccc(C4=CCCCC4)c3=O)[C@@H]1N2Cc1cccnc1,3,6,-10,-3,
O=C(Cc1ccccn1)N1CC2(C1)[C@@H](c1ccccc1)[C@@H](CO)N2Cc1ccccn1,.,.,.,-2,
SMILES,PglD inh,Statin myotox sup,ARNT-TACC3 inh,F508del corr,others
C[C@@H]1O[C@@H](O[C@@H]2C=C3CC[C@@H]4C(CC[C@]5(C)[C@@H](c6ccc(=O)oc6)CC[C@]45O)[C@@]3(C)CC2)[C@H](O)[C@H](O)[C@H]1O (stereo partly specified),8,9,-7,24*,
COC1C(C)OC(OC2CC(C)(O)Cc3cc4c(c(O)c32)C(=O)c2c(O)cc3c(c2C4=O)OC2OC3(C)C(O)C(N(C)C)C2O)C(OC)C1(C)OC (stereo unspecified),.,.,17,20*,
COCCCn1c(N)c(C(=O)NCCC(C)C)c2nc3ccccc3nc21,-4,-2,+,.,ARNT Alpha ctr=-2%
CC1=NCCc2c1[nH]c1cc(O)ccc21,-3,0,5,32*,
OC(CN1CC=C(c2ccccc2)CC1)c1ccccc1 (stereo unspecified),-2,84*,-15,3,
COc1ccc(CC2NCC(O)C2OC(C)=O)cc1 (stereo unspecified),-2,114*,-1,0,
COC(=O)[C@@H]1[C@@H](CO)[C@@H]2Cn3c(ccc(C4=CCCCC4)c3=O)[C@H]1N2CC1CCCC1,1,6,10,1,
COC(=O)CC1(Cc2ccccc2)C(=O)NC(=O)NC1=O,3,3,0,.,
O=C(O)[C@@H]1[C@@H](CO)[C@@H]2Cn3c(ccc(-c4ccncc4)c3=O)[C@H]1N2C(=O)C1CCCC1,.,.,.,-2,
CC(=O)OC1(Cc2ccccc2)CN2CCC1c1ccccc12 (stereo unspecified),-6,114*,-12,.,
CC[n+]1c(/C=C/C=C/c2ccc(N(C)C)cc2)sc2ccccc21,4,.,48*,-10,
COc1cc2c(c(OC)c1OC)-c1ccc(O)c(=O)cc1[C@@H](N)CC2,2,-146,58*,1,ARNT Alpha ctr=-35%
CCCCn1c(O)c(C(C)=NCc2cc(OC)cc(OC)c2)c(=O)[nH]c1=O,0,.,26*,.,
CC(C)CC#Cc1ccc([C@@H]2[C@@H](CO)N3CCCCN(C(=O)Cc4ccccn4)C[C@H]23)cc1,2,-15,1,-1,
CC[C@H]1CN2CCC1C[C@H]2[C@H](O)c1ccnc2ccc(OC)cc12 (stereo partly specified),-3,-3,3,9.8*,
CCCCn1c(N)c(C(=O)OCCOC)c2nc3ccccc3nc21,-5,.,.,-1,
OC1C2CN3CN(C2)CC1(c1ccccc1)C3 (stereo unspecified),4,-7,-9,6,
COC(=O)[C@H]1[C@H](CO)[C@H]2Cn3c(ccc(/C=C/c4ccccc4)c3=O)[C@@H]1N2C(=O)C1CCC1,5,35,-13,-3,
C=C1C(=O)O[C@@H]2C[C@@H](C)[C@@H]3C=CC(=O)[C@@]3(C)[C@@H](O)[C@H]12,1,-164,-1,13*,
CCCCOCCCn1c(N)c(C(=O)OCCOC)c2nc3ccccc3nc21,2,.,68*,.,ARNT Alpha ctr=-10%
COc1ccc(-c2cc(=Nc3ccccc3)c3cc(C)ccc3o2)cc1,-6,.,5,1,
COC(=O)[C@@H]1[C@@H](CO)[C@@H]2Cn3c(ccc(/C=C/c4ccccc4)c3=O)[C@H]1N2CC1CCCC1,-5,11,-133,-1,
